In the library only some 4.8% were active in any assay of this set; here they are far more common.
DAX1 inh-1: DAX1 (NR0B1) inhibitors on StAR promoter, primary screen, cell-based, luminescence, SF-1 (NR5A1), full-length DAX-1. HEK293T StAR-luciferase reporter, SF-1/DAX-1 repression relief. inhibition, % at 6.8 µM. 1.1% of 370,000 active;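 active = inhibition above the mean over all tested compounds plus 3 SD, cut at about 3.6% in these data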;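 note: higher inhibition means more luminescence from relief of DAX-1 repression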
hcDAF12 agonist: H. contortus DAF-12 nuclear receptor activators, primary screen, cell-based, luminescence, HEK293, lit1-tk-luc reporter; activation, % at 6.8 µM; AID 652067, 2013; 1.4% of 370,000 active; HEK293 hcDAF-12 lit1-tk-luc reporter; 0% DMSO, 100% Δ7-dafachronic acid;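 active = activation above the mean of all tested compounds plus 3 SD, cut at about 5.5% in these data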
DAX1 inh-2: DAX1 (NR0B1) inhibitors, primary screen, cell-based, HEK293, Gal4-DAX1, luciferase luminescence | AID 504766, 2011 | Nuclear receptor subfamily 0 group B member 1 (Homo sapiens), P51843 | inhibition, % at 6.75 µM | HEK293 Gal4-DAX1 luciferase reporter | 0.99% of 340,000 active;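 active = inhibition above the mean over all tested compounds plus 3 SD, cut at about 4.2% in these data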;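 note: inhibition shows as a rise in luminescence from relieved DAX1 repression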
Target sequence (P51843 207-470 limits assumed): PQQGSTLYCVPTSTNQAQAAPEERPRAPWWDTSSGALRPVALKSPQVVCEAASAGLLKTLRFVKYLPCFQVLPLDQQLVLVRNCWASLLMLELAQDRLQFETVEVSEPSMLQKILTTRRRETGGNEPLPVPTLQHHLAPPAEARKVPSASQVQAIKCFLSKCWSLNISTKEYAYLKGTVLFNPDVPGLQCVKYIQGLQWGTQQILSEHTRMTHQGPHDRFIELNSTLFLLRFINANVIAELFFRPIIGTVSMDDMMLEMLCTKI
ssDAF-12 act: S. stercoralis DAF-12 nuclear receptor activators, primary screen, cell-based, luminescence, HEK293, GRIP1 co-expression, lit1-tk-luc; HEK293 ssDAF-12/GRIP1 lit1-tk-luc reporter; % of 3 µM dafachronic acid response; activation, % at 6.8 µM; 1% of 370,000 active; AID 652126, 2013;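 active = activation above the mean over all tested compounds plus 3 SD, cut at about 0.9% in these data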
hgDAF12 agonist: H. glycines DAF-12 receptor agonists, primary screen, cell-based, luminescence, HEK293, GAL4 fusion, UAS-luciferase; HEK293 GAL4-hgDAF12 UAS-luciferase reporter, agonist luminescence; normalized to butyrate control; activation, % at 6.8 µM; 1.8% of 370,000 active; AID 687014, 2013;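 active = activation above a cutoff set at the mean of all screened compounds plus 3 SD, cut at about 10% in these data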
SMARCA2 act: SMARCA2 (BRM) function activators, primary screen, cell-based, luminescence, high throughput | activation, % at 9.1 µM | MG213 cells, MMTV-luciferase reporter, dexamethasone, overnight | 1% of 370,000 active; in the data active = activation above about 7.8%
Large screens that a line does not name were inactive.

Cc1cc2ccccc2n1CCNC(=O)C1CC1	none
O=C(NCCc1ccccc1)OCc1cn(-c2cccc(F)c2F)nn1	none (no result: DAX1 inh-2)
Cc1ccc2c(Cl)c(C(=O)Nc3cc(C)on3)sc2c1	DAX1 inh-2 5.2
CN(CC(=O)Nc1ccc(F)cc1)C(=O)c1ccc2ccccc2n1	hcDAF12 agonist 6.0
N#Cc1cccc(OC[C@@H](O)CN2CCC(C(O)(c3ccccc3)c3ccccc3)CC2)c1	none (no result: DAX1 inh-2)
CN1CCCCC(NC(=O)c2cccc(C(F)(F)F)c2)C1=O (stereo unspecified)	none (no result: DAX1 inh-2)
Cc1cc(C)n(-c2ccc(C(=O)OCC(=O)Nc3ccccc3[N+](=O)[O-])cc2)n1	none
O=C(OCC#CCSc1nnc(-c2cccc(F)c2)o1)c1ccc(F)cc1	none (no result: DAX1 inh-1, DAX1 inh-2, SMARCA2 act)
Fc1cccc(CSc2nc3ccncc3[nH]2)c1	DAX1 inh-1 4.4
Cc1ccc(C2NC(=O)c3n[nH]c(C(C)C)c32)cc1 (stereo unspecified)	none (no result: DAX1 inh-2)
Cc1ccc(NC(=S)NNC(=O)c2cccc([N+](=O)[O-])c2)cc1Cl	none
COC(=O)c1cccc(NC(=O)c2cnoc2C)c1	none
CN1CCC(=NOc2ccc([N+](=O)[O-])cc2)CC1	DAX1 inh-2 4.7
Cc1ccc(O)c(C2=Nc3ccccc3N=C(c3ccco3)C2)c1	none
CC1=NN(C(N)=S)C(=O)C1N=Nc1ccccc1 (stereo unspecified)	none
CS(=O)(=O)Nc1ccc(-c2nnc3n2CCCCC3)cc1	none
CCCC(=O)N1CCC[C@]2(CC[C@@H](CCC(=O)N(CC)CC)O2)C1	none (no result: DAX1 inh-2)
O=C(COC(=O)c1n[nH]c2ccccc12)Nc1ccccc1	DAX1 inh-2 10
COc1ccc2nc(NC(=O)c3cc(C)oc3C)sc2c1	hgDAF12 agonist 10.6
COc1ccccc1N1CCN(C(=O)c2cc3c(C)nn(-c4ccccc4)c3s2)CC1	none (no result: DAX1 inh-2)
O=C(Nc1ccc(Cl)cc1)c1cccs1	hgDAF12 agonist 12
Nc1cc2c(cc1Br)-c1ccc(F)cc1C2O (stereo unspecified)	hgDAF12 agonist 12
C[C@@H]1CN([C@H](C)CO)C(=O)CCCn2nncc2CO[C@@H]1CN(C)C(=O)Nc1ccccc1	none (no result: DAX1 inh-2)
C/C(=N\Nc1nncc2ccccc12)c1ccc(C(C)(C)C)cc1	DAX1 inh-2 4.9 (no result: DAX1 inh-1, hcDAF12 agonist, ssDAF-12 act, hgDAF12 agonist, SMARCA2 act)
N#CCC[C@@H]1CC[C@]2(CCCN(Cc3ccc(Br)cc3)C2)O1	none (no result: DAX1 inh-2)
CC(C(=O)NC1CCCc2ccccc21)N1CCN(Cc2ccc3c(c2)OCO3)CC1 (stereo unspecified)	ssDAF-12 act 1.0
C(=N\NC(=Nc1ccccc1)c1ccccn1)/c1ccccn1	none
Cc1onc(-c2ccccc2Cl)c1C(=O)NC(=S)NCCc1ccccc1	SMARCA2 act 8.6
COc1ccc([C@H]2OC(=O)C[C@H]2C(=O)N2CCCC2)cc1OC	none (no result: DAX1 inh-2)
O=C(NCCc1ccccc1)OCc1cn(Cc2ccccc2F)nn1	none (no result: DAX1 inh-2)
O=C(Cc1c[nH]c2ccccc12)Nc1ccc(Nc2ccncc2)cc1	hcDAF12 agonist 6.0 (no result: DAX1 inh-2)
COc1cccc2sc3ccc(C#CC4(N)CCCCC4)cc3c(=O)c12	none
O=C(NCCN1C(=O)S/C(=C/c2cccnc2)C1=O)C1=NN(c2ccccc2)C(=O)CC1	none
CCOc1ccccc1-c1n[nH]c(=S)o1	hcDAF12 agonist 6.4, ssDAF-12 act 1.0
CCOC(=O)Cc1csc(NC(=O)/C=C/c2ccc(OC)cc2)n1	hgDAF12 agonist 12.2
CC(C)COc1cccc(C(=O)Nc2ccc(S(=O)(=O)N3CCOCC3)cc2)c1	none
Cc1nc2c(-c3ccc(F)cc3)cnn2c2c1CCC2	hcDAF12 agonist 5.7
COc1ccc(NC(=O)C2CCCN2S(=O)(=O)c2ccc3c(c2)CCC(=O)N3)c(OC)c1 (stereo unspecified)	SMARCA2 act 7.9
CC(=O)c1sc(NC(=O)c2ccccc2)nc1-c1ccccc1	DAX1 inh-2 4.8, hgDAF12 agonist 12
CSC(=S)NN=C(C)c1cccc(C)n1	hcDAF12 agonist 6.0
COc1ccccc1Cc1c(C(C)(C)C)nc2cc(C)c(Br)c(C)n12	none (no result: DAX1 inh-2)
C(=NN1CCCCCC1)c1ccccc1	none
COC(=O)C1=CC(=O)C=C(OC)[C@@]12Oc1cc(C)cc(OC)c1C2=O	none (no result: DAX1 inh-2)
Cc1ccc(CNC(=O)CSCc2ccccc2F)cc1	hgDAF12 agonist 13
CCCCNC(=O)C1CCN(Cc2ccc(OCc3ccccc3)cc2)CC1	hgDAF12 agonist 10.7
CCc1ccc2oc(-c3ccc(NC(C)=O)cc3)nc2c1	hcDAF12 agonist 5.8, ssDAF-12 act 1.1, hgDAF12 agonist 10.8
COCc1cc(C)c2c(N)c(C#N)sc2n1	SMARCA2 act 7.9
Cc1ccccc1C(=O)N1CCC(Oc2cccnc2)CC1	none (no result: DAX1 inh-2)
COC(=O)c1ccc(CN2CCCC(CO)(Cc3ccc(F)cc3F)C2)cc1 (stereo unspecified)	ssDAF-12 act 1.0
CCC(NC(=O)c1ccc2c(ccn2Cc2cccc(-c3ccc(C(=O)O)cc3)c2)c1)c1ccccc1 (stereo unspecified)	none (no result: DAX1 inh-2)
NC(=O)c1c(NC(=O)c2ccc([N+](=O)[O-])o2)sc2c1CCCC2	ssDAF-12 act 2.0
CCCCCC(=O)NC1CCCCN(Cc2ccccc2C)C1=O (stereo unspecified)	none (no result: DAX1 inh-2)
O=C(Cn1cnc2ccccc2c1=O)N1CCN(S(=O)(=O)c2ccc(F)cc2)CC1	DAX1 inh-1 3.6
c1ccc(-c2ccc(-c3nc(-c4ccncc4)no3)cc2)cc1	none
CC(=O)Nc1cncc(-c2ccc(CN(C)C)cc2)n1	none (no result: DAX1 inh-2)
Cc1ccc2c(C)c(C(=O)N3CCN(Cc4ccc5c(c4)OCO5)CC3)oc2c1C	hcDAF12 agonist 5.8
CC(C)(C)NC(=O)CSc1nnc(-c2ccccn2)n1-c1ccccc1	DAX1 inh-2 4.4
COc1ccc(C(=O)N/C(=C\c2ccco2)C(=O)OCc2ccco2)cc1	DAX1 inh-2 5.5
N/C(=N\OC(=O)c1ccc(Cl)cc1Cl)c1cccnc1	hgDAF12 agonist 11.4
COc1ccc(NS(=O)(=O)c2cc([N+](=O)[O-])ccc2N/N=C/c2c(C)[nH]c3ccccc23)cc1	none
COc1ccc(/C=C2\CCc3ccccc3C2=O)cc1Cn1nc(C)cc1C	none
